# In PubChem BioAssay AID492998 (Southern Research Specialized Biocontainment Screening …, 2010):
# The campaign covered roughly 2,300 compounds. About 550 (24%) were called active. The rule behind the calls is not given here. A selection follows. Results with a measured potency or affinity are listed apart.
# Experiment: Vero E6 cell cytotoxicity, dose response, cytotoxicity control for non-replicating M. tuberculosis project, secondary assay (AID 492998)
# Details: series mostly up to 20 µM
row,Structure (SMILES),outcome
1,COC(=O)COc1ccc2c(=O)c(Oc3ccccc3)c(C)oc2c1,inactive
2,Cc1nn(C)cc1/C=N/NC(=O)c1sc2ccccc2c1Cl,inactive
3,Cc1ccc(C(=O)N/N=C/c2cccc3ccccc23)cn1,inactive
4,Cc1[nH]nc2c1C(c1ccc(OC(=O)c3ccco3)cc1)C(C#N)=C(N)O2 (stereo not given),inactive
5,CCC(=O)c1ccc(OCC(=O)OCC(=O)N2CCc3ccccc3C2)cc1,inactive
6,O=C1NC(=O)C(=Cc2ccc(Oc3ccc([N+](=O)[O-])cc3)cc2)C(=O)N1,inactive
7,COc1ccc(/C(=N/O)C(C)(C)NO)cc1,inactive
8,CO/N=C/CC(=O)c1ccc(OC)cc1,inactive
9,C/C(=N/Nc1ccnc2cc(Cl)ccc12)c1ccc(N)cc1,inactive
10,CCC(C)(C)c1ccc(OCC(=O)Nc2ccncc2)cc1,inactive
11,O=C(Nc1nnc(-c2ccc(Cl)cc2)o1)c1nc2ccccc2s1,inactive
12,O=C(COc1ccccc1)Nc1nnc(-c2ccc(Cl)cc2)o1,inactive
13,O=C(Nc1nnc(-c2ccc(Cl)cc2)o1)c1cccc(N2C(=O)CCC2=O)c1,inactive
14,O=C(Nc1nnc(-c2ccc(Cl)cc2)o1)C1=COCCO1,inactive
15,COC(=O)COc1cccc(/C=N/NC(=O)CCSc2ccccc2)c1,inactive
16,Cc1ccc(-c2cc(C(F)(F)F)n3nc(C(=O)NCCCn4ccnc4)cc3n2)cc1C,inactive
17,CCc1cc2c(=O)n(C(C)C(=O)OC3CCCCC3)cnc2s1 (stereo not given),inactive
18,CCCCn1c(O)c(/C=C2/C=CC=N2)c(=O)[nH]c1=O,inactive
19,N=C1/C(=C\c2coc3ccccc3c2=O)C(=O)N=C2SC=CN12,inactive
20,CCOC(=O)C1CCN(c2nc3cc(OC)ccc3cc2C#N)CC1,inactive
21,COC(=O)c1cccc(NC(=O)COc2cccc([N+](=O)[O-])c2)c1,inactive
22,O=C(NNC1CC(=O)N(c2ccccc2)C1=O)c1ccco1 (stereo not given),inactive
23,COC(=O)c1ccc(Cn2cc(C(F)(F)F)cc([N+](=O)[O-])c2=O)cc1,inactive
24,O=C(CC1CCCCC1)NCc1ccccc1,inactive
25,Cc1nnc(N/N=C/c2ccc(-c3ccccc3F)o2)n1N,inactive

row,Structure (SMILES),outcome
1,COC(=O)CCn1c(C)cc(C(=O)COc2ccccc2C(N)=O)c1C,inactive
2,Clc1ccc2c(N3CCCC3)ccnc2c1,inactive
3,Fc1ccc(-c2nn(-c3ccccc3)cc2CNCc2ccccc2)cc1,inactive
4,O=c1oc(-c2cccs2)nc2c1cnn2-c1ccccc1,inactive
5,CSc1ccccc1C(=O)NCc1ccc(S(N)(=O)=O)cc1,inactive
6,Cc1[nH]n(-c2ccccc2)c(=O)c1C=Nc1cnc2ccccc2c1,inactive
7,O=C(COC(=O)c1ccccc1Cl)NCCC1=CCCCC1,inactive
8,CC(C)=CC1C(C(=O)Nc2ccc(Br)cn2)C1(C)C (stereo not given),inactive
9,O=C(NCCCN1CCOCC1)c1c(O)c2cc(Br)cc(Br)c2[nH]c1=O,inactive
10,COc1ccc(C(CCNCc2ccc(OC(C)C)cc2)C(C)C)cc1 (stereo not given),inactive
11,COc1ccc(C(C)NC(=O)CCc2ccccc2)cc1 (stereo not given),inactive
12,CCOC(=O)CN1NC2(CCC(C)CC2)NC1=S (stereo not given),inactive
13,COc1ccc(COC(=O)CCNC(=O)c2ccc(Cl)cc2)cc1,inactive
14,COc1ccc(-c2[nH]ncc2CN2CCCCCCC2)c(OC)c1,inactive
15,Sc1oc(-c2ccccc2)cc1C=Nc1ccccc1,inactive
16,CCOC(=O)c1c(-c2ccccc2)csc1NC(=O)CCN1CCOCC1,inactive
17,CN1c2ccsc2/C(=N/Nc2ccccc2)CS1(=O)=O,inactive
18,CCOC(=O)CNC(=O)CNC(=O)c1nn(-c2ccc(OC)c(Cl)c2)c(=O)c2ccccc12,inactive
19,CCOC(=O)c1ccc(NC2=CC(=O)C(=O)c3ccccc32)cc1,inactive
20,O=C(O)c1ccccc1C(=O)NNc1ccc(F)cc1,inactive
21,CCOC(=O)COc1cc(O)c2c(=O)cc(-c3ccccc3)oc2c1,inactive
22,CCOC(=O)CCNC(=O)c1ccc2nc(C3CCCCC3)oc2c1,inactive
23,O=C(Nc1ccc(Cl)cn1)C1COc2ccccc2O1 (stereo not given),inactive
24,COC(=O)COc1ccc2cc(-c3ccc(OC)cc3)c(=O)oc2c1,inactive
25,COC(=O)CN(C#N)c1nc(N(C)C)nc(N(C)C)n1,inactive

row,Structure (SMILES),outcome
1,CC(/C=C/c1ccccc1F)=N\NC(=O)c1ccccc1,inactive
2,Cc1ccc(NC(=S)C2=C(O)c3sccc3N(C)S2(=O)=O)cc1,inactive
3,Cc1ccc(OCC(=O)N2CCCc3ccccc32)cc1,inactive
4,Cc1ccc(NC(=O)CO/N=C/c2ccc(N(C)C)cc2)cc1,inactive
5,COc1ccc(C(=O)C=CNNC(=O)c2ccc(Cl)cc2)cc1,inactive
6,Cc1ccc(C(=O)C=CNNC(=O)c2ccccc2)cc1,inactive
7,O=C(COc1ccc(F)cc1)Nc1ccc2c(c1)OCCO2,inactive
8,Cc1ccc(-n2cc(CNCCn3nc(C)cc3C)c(-c3ccc(F)cc3)n2)cc1,inactive
9,Cc1ccc(-n2cc(CNCCc3cscn3)c(-c3ccc(F)cc3)n2)cc1,inactive
10,COc1ccc(OCc2n[nH]c(=S)o2)cc1,inactive
11,Cc1cccc(NC(=O)CO/N=C/c2ccc3c(c2)OCO3)c1,inactive
12,CCc1nnc(NC(=O)CN2CCN(Cc3ccc(F)cc3)CC2)s1,inactive
13,COC(=O)COc1ccc2c(=O)c(-c3ccccc3)coc2c1,inactive
14,c1ccc2cc(OCCCn3ccnc3)ccc2c1,inactive
15,C=CCc1cc(Cl)ccc1OCCCn1ccnc1,inactive
16,CC(CN1CCOCC1)OC(=O)c1ccc(Br)cc1 (stereo not given),inactive
17,CC(C)COc1ccc(C(=O)CCN2CCCCC2)cc1,inactive
18,COc1ccc2cc(C(=O)NCc3ccccc3CN3CCCC3)ccc2c1,inactive
19,CCCCOc1ccc(NC(=O)CN2CCN(Cc3ccccc3)CC2)cc1,inactive
20,CC(NC(=O)OCc1ccccc1)c1ccccc1 (stereo not given),inactive
21,Cc1ccc(NC(CC(=O)c2ccccc2)C(=O)O)cc1Cl (stereo not given),inactive
22,CC(CN1CCOCC1)OC(=O)c1ccc2c(c1)OCCO2 (stereo not given),inactive
23,COc1ccc(C(=O)CCN2CCCCCC2)cc1,inactive
24,O=S(=O)(CCN1CCN(c2ccccn2)CC1)c1ccc(Cl)cc1Cl,inactive
25,O=C(N[C@@H]1C[C@H]2CC[C@@H]1C2)c1ccco1,inactive

row,Structure (SMILES),outcome
1,Cc1ccc(NCCC(=O)c2cccs2)cc1C,inactive
2,O=C(OCn1nnc2ccccc2c1=O)c1ccc(N2CCOCC2)c([N+](=O)[O-])c1,inactive
3,CCOC(=O)C1=C(C)NC(=O)NC1c1ccc(-c2ccc(F)cc2)o1 (stereo not given),inactive
4,CCOC(=O)c1ccc(N=C2SC(C(=O)Nc3ccc(C(=O)O)cc3)CC(=O)N2Cc2cccs2)cc1 (stereo not given),inactive
5,O=c1oc2ccccc2nc1/C=C(\O)c1ccc(Br)cc1,inactive
6,O=C(CCSc1ccccc1)N1CCCC1,inactive
7,O=C(CCN1CCCCCC1)c1ccccc1,inactive
8,Cc1nnc(N/N=C/c2ccc(Br)cc2)n1N,inactive
9,COCCSc1nnc(NC(=O)CCS(=O)(=O)Cc2ccccc2)s1,inactive
10,CCCCOc1ccc(CSCCN)cc1Cl,inactive
11,CC(=O)c1ccc(NC(=O)C(Cc2ccccc2)n2cccc2)cc1 (stereo not given),inactive
12,Cc1ccccc1C(=O)NNc1ccc([N+](=O)[O-])cc1,inactive
13,Cc1ccc(NC(=O)ON=C2CCCC2)cc1,inactive
14,Cc1cc(C)n(-c2ccc(C(=O)Oc3ccc4c(c3)OCO4)cc2)n1,inactive
15,CCN(CC)CCSc1nnc2c3cc(C)ccc3n(Cc3ccccc3)c2n1,inactive
16,Cc1c(C(=O)NNC(=O)c2csc(N3CCOCC3)n2)oc2ccccc12,inactive
17,NC(=O)N/N=C/c1ccccc1OC(=O)c1cc2ccccc2oc1=O,inactive
18,CCC(C)(C)NC(=O)c1ccc(Br)o1,inactive
19,O=C(Nc1ccccc1)c1ccc(Br)o1,inactive
20,CC(C)(C)OC(=O)N/N=C\c1ccc(OC(=O)c2ccco2)cc1,inactive
21,CC1(c2nnc(-c3ccccc3)o2)CC(c2ccc(Cl)cc2)=NO1 (stereo not given),inactive
22,Clc1ccc(OCCOCCN2CCc3ccccc3C2)c(Cl)c1,inactive
23,Cc1cc(C)n(-c2ccc(C(=O)OCC(=O)Nc3cc(Cl)ccc3[N+](=O)[O-])cc2)n1,inactive
24,COc1ccccc1/C=C/C=N/NC(=O)c1ccncc1,inactive
25,Cc1ccc(CN2CC(C(=O)OCc3ccccc3Cl)CC2=O)cc1 (stereo not given),inactive

row,Structure (SMILES),outcome
1,Cc1ccc(C(=O)COC(=O)CCc2ccc(S(=O)(=O)N3CCCCC3)cc2)cc1,inactive
2,Cc1ccc(N2NC(=O)/C(=C/C=C/c3ccco3)C2=O)cc1C,inactive
3,Cc1ccc(OCCCCn2ccnc2)c(Cl)c1,inactive
4,CC1(C)Oc2ccc(NC(=O)C3COc4ccccc4O3)cc2O1 (stereo not given),inactive
5,O=C(Oc1ccccc1Cl)c1ccc2c(=O)n3c(nc2c1)CCC3,inactive
6,CCOc1ncccc1C(=O)OCC(=O)N1CCc2ccccc21,inactive
7,C=CCOC(=O)c1ccc(-n2cnc(C)n2)nc1,inactive
8,O=C1CCC/C(=N/Nc2ccc(Cl)cc2)C1,inactive
9,CCc1nnc(N/N=C/c2c(F)cccc2Cl)n1N,inactive
10,CCc1ccc(Cc2cnc(NC(=O)C3=NCCN3)s2)cc1,inactive
11,Cn1c(SCCOc2cccc(Cl)c2)nnc1-c1ccncc1,inactive
12,O=C(Oc1ccccc1)c1cccc(COC(=O)c2cnccn2)c1,inactive
13,O=S(=O)(c1ccc(Cl)c2ccccc12)N1CCCC1,inactive
14,c1ccc(-c2noc(CC3CCCCC3)n2)nc1,inactive
15,O=C(COc1ccc(Cl)cc1)Nc1ccc2[nH]ncc2c1,inactive
16,CCOC(=O)C(C)Oc1ccc(OCc2ccccc2)cc1 (stereo not given),inactive
17,CC(C)c1ccc(OCC(=O)NCc2ccccc2)cc1,inactive
18,Cc1cccc(NC(=O)c2ccc(OC3CSC3)cc2)c1,inactive
19,O=C(CCNc1ccc(Cl)cc1)c1cccs1,inactive
20,O=C(NNC(=O)c1cccs1)c1ccc(Br)o1,inactive
21,Cc1ccc(CC(=O)N2CCN(c3ccc([N+](=O)[O-])cc3)CC2)cc1,inactive
22,O=[N+]([O-])c1ccc(CN2CCN(c3ccccc3)CC2)o1,inactive
23,O=C(N/N=C/c1ccc([N+](=O)[O-])o1)c1ccc(NS(=O)(=O)c2cccs2)cc1,inactive
24,O=[N+]([O-])c1ccc(N2CCN(Cc3ccc([N+](=O)[O-])o3)CC2)cc1,inactive
25,O=C(c1cccs1)N1CCN(c2ccc(Cl)cc2)CC1,inactive
